Screens deposited in PubChem BioAssay by National Center for Advancing Translational Sciences (NCATS).
Pf Dd2 inh – inhibitors of Plasmodium falciparum Dd2 growth; P. falciparum Dd2 growth, SYBR Green, 72 h; Potency, µM (doses to about 28.9 µM), inactives show at the highest dose activity, negative = inhibition, usual class: inhibitors; 120,000 tested, 4.3% active; active = well fitted inhibition curve with a large enough effect;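 also: plate controls were DMSO vehicle for no effect and reference drug for full effect; nearly all actives have a fitted effect of over 65% in size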
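Infected erythrocytes (Dd2, 0.3% parasitemia, 2.5% hematocrit final) are added to compound in RPMI-1640/Albumax II medium, grown 72 h at 37C in low oxygen, then lysed with saponin/Triton-X containing SYBR Green and read by fluorescence.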
An asterisk follows results filed as active; i = inactive; [ ] = remark or other dose. The entries come from a sample that favours hits as a whole. Potency is read from the fitted curve at half-maximal effect.

SMILES	Pf Dd2 inh
CN(C)C[C@@H]1CN(c2ncccn2)C[C@H]1NC(=O)c1cc(F)ccc1Cl	-25%
CN(C)C(=O)c1ccc2cc[nH]c2n1	12%[44.1 µM]
CCc1ccc2c(c1)NC(c1ccc(F)cc1)=NC(c1ccncc1)=N2	-13%
CC(C)C[C@@H]1N[C@H](C(=O)N2CCOCC2)Cc2cn(Cc3ccncc3)c3cccc1c23	10µM*
CCc1noc(-c2cn(C3CCN(C(=O)c4ccc(OC)cc4)CC3)nn2)n1	i
COc1cc(OC)cc(C(=O)Nc2ccc3nc4c(c(Nc5ccc(OC)c(OC)c5)c3c2)CCCC4)c1	0%
COc1cc(CNc2ccc3[nH]c(=O)[nH]c3c2)cc(Br)c1OCc1ccc(F)cc1	13µM*
CC(C)(C)C(=O)Nc1nc2c(s1)C[C@@H]1[C@](C)(CO)[C@H](O)CC[C@@]1(C)[C@@H]2CC(=O)NC1CC1	i
Cc1ccccc1CN1Cc2nc(N3CCCC3)ccc2OCC1=O	10µM*
CCOC(=O)c1sc(N2C(=O)c3oc4cc(C)c(C)cc4c(=O)c3C2c2cccc(O)c2)nc1C (configuration not stated)	-4%
COc1cccc(CCC2CCCN(C(=O)C3CCCC3)C2)c1 (configuration not stated)	i
CCCCOCCCNC(=O)c1c(C)noc1-c1cc(OC)cc(OC)c1	i
CCn1ccc2cc(S(=O)(=O)N3CCC(C(=O)NCC(C)c4ccccc4)CC3)ccc21 (configuration not stated)	13%
COc1ccc(CC2(CO)CCN(c3cc(OC)nc(N)n3)CC2)cc1	-10%
CCc1cccc(OCC(=O)Nc2ccc(S(=O)(=O)Nc3cc(C)nc(C)n3)cc2)c1	-22%
Cn1cc(C(=O)N2CCC(N(Cc3ccccc3)C3CCOCC3)CC2)cn1	i
CCC(C)NC(=O)CCCn1c(=O)c2cccn2c2ccccc21 (configuration not stated)	-19%
Cn1ncc2c(N[C@@H]3CS(=O)(=O)C[C@H]3O)nc(-c3ccncc3)nc21	i
Cn1cccc1CN1CC[C@@H]2C(=O)NCCCCCCN(Cc3ccncc3)[C@@H]2C1	6.3µM*
COc1cccc(N2CCN(C(=O)CN3CCSc4ccc(S(=O)(=O)N(C)C)cc43)CC2)c1	11µM*
Cc1nc(CN2CC3(CCN(C)C3)c3cc(C(=O)NCc4cccs4)ccc32)cs1 (configuration not stated)	-3%[44.1 µM]
Cc1nc(C(=O)N2CC[C@H](n3nnc(C(N)=O)c3C(N)=O)C[C@H]2C(=O)N[C@@H](Cc2cccs2)C(N)=O)cs1	-1%
CCc1nc2c(c(-c3ccc(O)cc3)n1)CCN(C(=O)c1ccc(F)cc1)CC2	i
Cc1cccc(CNC(=O)CN2C(=O)CCCc3ccccc32)c1	37%
COc1ccc(C2Cn3nnc(-c4nc(-c5ccc(Cl)cc5)no4)c3CO2)cc1 (configuration not stated)	i
SMILES	Pf Dd2 inh
COc1ccc(CNC(=O)C[C@@H]2C[C@@H](C(C)C)[C@H](CC#N)C=C2C)cc1	-15%[44.1 µM]
CC(=O)N1CCC2(CC1)CN(C(=O)Cc1ccc(Cl)cc1)CCO2	-1%
Cc1cccc(N(CC(=O)Nc2cccc(Cl)c2C)S(C)(=O)=O)c1C	13%
O=C(NCc1cnccn1)C1CCCN(c2cnn(Cc3ccccc3)c(=O)c2)C1 (configuration not stated)	-16%
CC1CCN(c2nc3ccc(C(=O)NCc4ccccc4)cc3s2)CC1	-27%
Cc1nc(-c2ccc(OC3CCN(C(=O)NC4CCCCC4)C3)cc2)no1 (configuration not stated)	18%[5.79 µM]
CCc1ccccc1Nc1sc(C(=O)c2ccccc2)c(N)c1S(=O)(=O)c1ccccc1	11µM*
O=C(NCc1nnc2ccc(-c3ccc(Cl)cc3)nn12)c1ccco1	i
CC(C)(C)CN1CCC2(Cc3ccccc3CNC2=O)C1 (configuration not stated)	-25%[44.1 µM]
CN1CCN(c2nc3c(c(=O)[nH]2)CCN(Cc2ccc(Cl)cc2)CC3)CC1	i[5.79 µM]
COc1cccc(CNC(=O)Cn2cc3c(n2)-c2c(oc(C(=O)N4CCCC4)c2C)CC3)c1	-24%
COc1ccc(CN(CC2CCCO2)C(=O)C2CCN(CC(N)=O)CC2)cc1 (configuration not stated)	-20%
CCOc1ccc(C(=O)Nc2ccc3c(c2)OCCO3)cc1Br	12%
COCCc1noc(-c2ccccc2OC2CN(C(=O)c3ccncc3)C2)n1	10µM*
O=C(c1n[nH]c2c1CCCCCC2)N1CCC(Cc2nncn2CC2CC2)CC1	-7%
Cc1ccc(CNC(=O)N2CCCC(c3noc(COc4ccccc4F)n3)C2)cc1 (configuration not stated)	i
Cc1ccc(CCNC(=O)CCn2nc(-c3ccc(C)cc3)ccc2=O)cc1	-5%
CCOC(=O)c1c(NC(=O)c2ccc(S(=O)(=O)N(C)C3CCCCC3)cc2)sc2c1CCN(C(C)C)C2	11µM*
CCC(=O)N1CCC(N2CC(OCC3CC3)C23CCOCC3)CC1 (configuration not stated)	i
CCCCNC(=O)CSc1c2c(nc3ccc(Cl)cc13)CCCC2	-14%
COc1ccc(NC(=O)CN2C(=O)C(C)(C)c3ccccc32)cc1Cl	12%
Cc1ccc(-c2noc([C@@H]3CCCN3C(=O)c3ccncc3)n2)cc1	i
CCOc1ccccc1NC(=O)C1CCc2ncc(-c3ccsc3)n2C1 (configuration not stated)	i
COc1cccc(C(=O)Nc2ccccc2-c2nnc(-c3cccc(OC)c3)o2)c1	i
CC(C)CCN1CCOc2cc(C(=O)NCCOc3ccccc3)ccc2C1	i
SMILES	Pf Dd2 inh
Cn1cc(CN2CCCC23CCN(c2ccc(C(F)(F)F)cn2)CC3)cc1C#N	5µM*
Cc1cnc(C(=O)N[C@@H]2CCC[C@@H]2C(=O)NCc2ccc(Cl)cc2)cn1	-26%
COCCCNC(=O)N[C@@H]1CN(c2ncccn2)C[C@H]1CN(C)C	18%
O=C(c1ccoc1)N1CCC(c2noc(C3CC3)n2)C1 (configuration not stated)	56%[5.79 µM]
CCCNC(=O)C1c2ccccc2C(=O)N(CCOC)C12CCCCC2 (configuration not stated)	0%
CSCC(=O)N[C@H]1CCN2C(=O)N(c3cccc(C(C)=O)c3)C(=O)[C@@H]2C1	-2%[44.1 µM]
COCC1CN(Cc2ccc(OC)cc2)CC12CCNCC2 (configuration not stated)	-3%
COc1ccc(-c2noc(-c3nc(-c4cccnc4)no3)n2)cc1OC	2%
CCC(=O)Nc1ccc2nnc(-c3ccc(C(=O)Nc4ccc5c(c4)OCCO5)cc3)n2c1	0.28µM*
COc1ccc(C(=O)N[C@@H]2CCC[C@@H]2C(=O)N2CCN(c3ccccc3F)CC2)cc1	10µM*
CCCNC(=O)CN1CCN(c2ccc(NC(=O)c3ccc(OC)cc3)cc2C(=O)O)CC1	-17%
CC(=O)N1CCN(C(=O)c2c(C)oc3c2CN(Cc2ccc(F)cc2)CC3)CC1	-1%
COc1ccc(-c2nc(SCC(=O)NCc3ccccc3Cl)n[nH]2)cc1	i
